# Measured values published in PubChem BioAssay (NCI).
# Several values for one entry are separate records, joined by “and”; a condition that tells them apart may be missing. Identical values can stand only once. This is part of a sample that, as a whole, favours compounds with a hit. Of some 83,000 tested, about 20% had one in any assay.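 Single-concentration screen, 48 h exposure, 96-well plates. Endpoint: percent growth. Below 10 = active.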 Activity calls are given as the source filed them.
# Tested on: MDA-MB-468 breast
# Assay: NCI-60 one-dose screen, 48 h (100 = growth as untreated, 0 = no growth, -100 = all killed)
# Conditions: 10 µM unless noted
row,SMILES,growth
1,CN1CCc2cccc3c2C1Cc1ccc(O)c(O)c1-3 (configuration not stated),0.652% (active)
2,O=c1oc2ccc(-c3ccc(F)cc3F)cc2c(=O)n1-c1cccc(C(F)(F)F)c1,-12.8% (active) and -5.33% (active)
3,Cn1c2ccccc2c2c3[nH][nH]c(=O)c3c3c4ccccc4[nH]c3c21,49.5% (inactive)
4,Cc1nc2sc(C(=O)Nc3cccc(Cl)c3)c(N)c2cc1C(O)c1ccccc1 (configuration not stated),15.3% (inactive)
5,CC1(C)OC2OC3C(CN)OC(c4ccccc4)OC3C2O1 (configuration not stated),116% (inactive)
6,IP(CCCSc1n(Cc2ccc3ccccc3c2)c(-c2ccccc2)c(-c2ccccc2)[n+]1Cc1ccc2ccccc2c1)(c1ccccc1)(c1ccccc1)c1ccccc1,-21.5% (active)
7,Cn1cc(-c2ccc3ncc(-c4ccc(CC(=O)Nc5cc(C(C)(C)C)no5)cc4)nc3c2)cn1,48.9% (inactive)
8,Cc1cc(C)cc(NC(=O)Cn2nncc2CN2C(=O)CSC2=O)c1,97% (inactive)
9,O=C1NC(=O)/C(=C/c2c(-c3ccccc3)nc3sc(COc4ccccc4)nn23)S1,98.9% (inactive)
10,O=C(CNc1ncco1)Nc1ccc(S(=O)(=O)c2ccc(NC(=O)CNc3ncco3)cc2)cc1,-61.7% (active)
11,COC(=O)CCCNC(=O)C(=O)c1c(O)c(O)c(C(C)C)c2cc(C)c(-c3c(C)cc4c(C(C)C)c(O)c(O)c(C(=O)C(=O)NCCCC(=O)OC)c4c3O)c(O)c12,-1.3% (active)
12,O=C1/C=C/[C@@H](O)[C@@H]2C[C@@H](O)C[C@H]2/C=C/CCC[C@H](CCc2ccccc2)O1,-43.7% (active)
